TSHR antagonist = human thyrotropin receptor antagonism; P16473; TSHR-expressing cells, TSH-stimulated cAMP HTRF, 2 h; hits give low values; activity change, negative = inhibition, % at 11.5 µM; 330,000 compounds, 0.2% hits; AID 504810;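 active = activity change below a set negative limit, meaning inhibition stronger than a set level, cut at about -70% in these data; inconclusive = activity change between two set negative limits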
Target sequence (P16473 whole entry, looked up): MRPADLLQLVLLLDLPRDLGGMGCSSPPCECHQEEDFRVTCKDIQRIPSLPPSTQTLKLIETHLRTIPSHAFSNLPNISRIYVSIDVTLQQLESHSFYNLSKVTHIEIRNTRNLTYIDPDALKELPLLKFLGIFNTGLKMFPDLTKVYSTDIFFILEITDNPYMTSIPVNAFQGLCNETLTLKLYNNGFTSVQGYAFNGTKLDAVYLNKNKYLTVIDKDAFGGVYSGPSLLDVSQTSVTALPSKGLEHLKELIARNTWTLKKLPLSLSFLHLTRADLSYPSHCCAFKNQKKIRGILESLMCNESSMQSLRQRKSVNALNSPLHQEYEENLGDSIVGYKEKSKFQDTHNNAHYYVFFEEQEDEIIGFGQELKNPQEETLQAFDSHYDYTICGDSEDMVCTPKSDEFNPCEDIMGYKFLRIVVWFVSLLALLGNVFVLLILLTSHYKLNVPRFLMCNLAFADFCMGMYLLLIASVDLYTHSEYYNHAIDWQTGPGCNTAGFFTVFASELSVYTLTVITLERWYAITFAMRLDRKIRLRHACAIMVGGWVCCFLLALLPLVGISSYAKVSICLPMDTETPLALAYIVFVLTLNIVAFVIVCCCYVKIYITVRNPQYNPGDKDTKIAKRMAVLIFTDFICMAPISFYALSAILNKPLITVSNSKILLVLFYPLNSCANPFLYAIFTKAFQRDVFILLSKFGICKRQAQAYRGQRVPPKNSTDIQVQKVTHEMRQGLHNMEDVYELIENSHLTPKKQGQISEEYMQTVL
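Cell-based HTRF cAMP assay; TSHR cells + compound, TSH EC80 (4nM final), 2 h, 37 deg C. Lysis with anti-cAMP cryptate and cAMP-d2, 30 min RT, read 665/620 nm.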
ELG1 repair inh = ELG1-dependent DNA repair inhibition; HEK293T ELG1-luciferase reporter, luminescence, 16 h; DNA damage induced by 5-fluorouridine; Potency, µM (series often up to 46.1 µM), most hits filed as inhibitors; 330,000 compounds, 2.3% hits; AID 504467; note: nearly all actives have a fitted effect of over 55% in size
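Luminescence from the luciferase reporter, measured 30 min after ONE-Glo reagent at room temperature, was the read-out. Beforehand, 2,000 cells per well were exposed for 16 hr at 37 °C to 5-fluorouridine together with compound or vehicle.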
VP16 counter = counter-screen for ROR gamma inhibitors: Gal4-VP16 reporter; 310,000 compounds, 3.5% hits; Potency, µM (doses to about 53.6 µM), usual class: inhibitors; Drosophila S2 Gal4-VP16 UAS-luciferase, luminescence, 20 h;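 note: Gal4-VP16 expression switched on by copper sulfate through the metallothionein promoter; nearly all actives have a fitted effect of over 50% in size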
B2AR arrestin = recruits beta-arrestin to the human beta2-adrenergic receptor. P07550. beta-arrestin recruitment to beta2AR, cell-based reporter. Potency, µM (highest dose often 46.1 µM), hits mostly activators. 330,000 compounds, 0.02% hits; note: nearly all actives have a fitted effect of over 65% in size
RORg inh = inhibitors of mouse ROR gamma transcriptional activity; P51450; Drosophila S2 Gal4-RORgamma UAS-luciferase reporter, 20 h; Potency, µM (doses to about 53.6 µM), usual class: inhibitors; 310,000 compounds, 5.4% hits; note: nearly all actives have a fitted effect of over 60% in size
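Using a luciferase readout, inhibitors were identified by reduced reporter activity in Drosophila cells coexpressing a copper-inducible Gal4–ROR gamma fusion and UAS-driven Photinus luciferase, incubated 20 hr after 700 uM copper sulfate.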
A number is an active result; - = inactive; ? = inconclusive; . = no result given; [ ] = another dose, or the depositor's remark. In the library only some 7.5% were active in any assay of this set; here they are far more common. Unless noted, calls come from the whole dose curve; as a rule, active = well fitted curve in the direction sought with a large enough effect; inconclusive = small, poorly fitted or top-dose-only effect, or another doubt; inactive = no such curve, though single readings can be large; an effect the other way counts as inactive or inconclusive.

SMILES	TSHR antagonist	ELG1 repair inh	VP16 counter	B2AR arrestin	RORg inh
CCC(C)=O	.	.	-	.	-
N/C(=N\OC(=O)c1ccc2c(c1)OCO2)c1ccncc1	-	?	?	-	10µM
COC(=O)C/C=C\[C@@H](C)[C@@H](/C=N\O[C@@H](C)c1cn([C@H]2COC[C@H]2O)nn1)OC	.	.	-[10 µM]	.	-[10 µM]
Cc1sc2nc(C(C)C)nc(SCC(=O)N3c4ccccc4CC3C)c2c1C (stereo not given)	-	-	18µM	-	8.9µM
CCc1ccc(/C=C2/SC(=S)N(CCC(=O)NCCCN3CCOCC3)C2=O)cc1	-	-	-	-	-
O=C(NCc1nnc(SCC(=O)N2CCCC2)o1)c1cccc(C(F)(F)F)c1	-	-	-	-	-
Fc1cccc(NC(=S)NCCCN2CCOCC2)c1	-	-	-	-	-
O=C(NCc1ccco1)C1CCN(C(=O)c2cc3sccc3n2Cc2ccc(Cl)cc2)CC1	-	18µM	?	-	?
COCCNC(=O)CCC1CCN(Cc2ccc(-c3ccccc3)cc2)CC1	-	-	-	-	-
COc1cccc(N2CCN(C(=O)CCCCCNc3nc(=S)[nH]c4ccccc34)CC2)c1	-	18µM	?	-	8.9µM
COCCN(CCOC)S(=O)(=O)c1ccc(C(=O)Nc2nnc(COC)o2)cc1	-	-	-	-	?
O=C1CN(C(=S)NC(=O)c2ccccc2[N+](=O)[O-])CCN1	-	-	-	-	-
CCOc1c([N+](=O)[O-])cc2c(C)c(C(=O)N3CCN(C)CC3)oc2c1OCC	-	-	-	-	-
CCN(Cc1cc(=O)n2cc(Cl)c(C)c(Cl)c2n1)Cc1nc2ccccc2c(=O)[nH]1	-	?	?	-	13µM
CSc1ccc(C2c3[nH]c4ccccc4c3CCN2C(=O)c2cc(C)n(C)n2)cc1 (stereo not given)	-	?	-	-	-
Clc1ccccc1-c1nc2nc3ccccc3nc2n1-c1ccc2c(c1)OCO2	-	15µM	-	-	-
C=CCn1c(OCc2ccccc2)n[nH]c1=S	-	-	17.8µM	-	3.98µM
CC1CCCC(C)N1C(=O)CSc1nnc(COc2ccc(F)cc2)o1 (stereo not given)	-	-	-	-	-
O=C(O)c1ccc(N=Nc2c(O)[nH]c3ccccc23)cc1	-	?	35µM	-	?
O=C(CCl)N(Cc1cc(=O)[nH]c2ccccc12)c1ccccc1	-	13µM	?	-	?
Cc1cc(OCC(=O)Nc2ccc(N3CCCC3)cc2)cc(C)c1Cl	-	-	-	-	-
O=C(N/N=C/C=C/c1ccco1)c1cccc([N+](=O)[O-])c1	-	-	10µM	-	5µM
O=C(NCCCN1CCCCCC1)[C@@H](c1ccccc1)C1CCCCC1	.	.	-	.	-
N=C(N)SCCc1ccc(CCSC(=N)N)cc1	-	.	.	.	.
COc1ccc(-c2csc3nc(C)nc(N4CCC(C)CC4)c23)cc1OC	-	?	-[10 µM]	-	7.08µM
SMILES	TSHR antagonist	ELG1 repair inh	VP16 counter	B2AR arrestin	RORg inh
CCN(CC)S(=O)(=O)c1ccc(C(=O)Nc2nnc(C(C)C)s2)cc1	-	?	-	-	-
CCOC(=O)c1nnc(-c2ccccc2)nc1Oc1ccccc1Cl	-	-	5µM	-	4.5µM
CC(C)Nc1nc2nonc2nc1Nc1ccccc1	-	16µM	-	-	-
O=C(Nc1ccc(N2CCOCC2)c(Cl)c1)c1cccnc1	-	-	-	-	-
CCN(CC)C(=O)C(=O)Nc1ccc(OC)c(Cl)c1	-	?	-	-	-
c1csc(-c2nc(CN3CCSCC3)cs2)c1	-	?	?	-	?
O=C(NNC(=O)c1cc2ccccc2cc1O)c1cccs1	-	?	?	-	20µM
CC1CCCCN1S(=O)(=O)c1ccc2[nH]c(=O)cc(C(=O)NCCCN3CCCCCC3)c2c1 (stereo not given)	-	-	-	-	-
CCOC(=O)C1(CCOc2ccccc2)CCN(Cc2cccc(OC)c2O)CC1	-113	?	-	-	-
COc1cccc(-n2c(CCn3nc(C)c([N+](=O)[O-])c3C)n[nH]c2=S)c1	-	-	-	-	?
O=[N+]([O-])c1cccc(-c2ccc(/C=N/NC(=S)NCc3ccco3)o2)c1	-	?	3.2µM	-	0.45µM
COc1cccc(NC(=S)NN2CCN(C)CC2)c1	-	?	-	-	-
CCOC(=O)c1c(-c2ccc(OCC)cc2)csc1NC(=O)CCN1C(=O)c2ccccc2C1=O	-	11.6µM	-	-	-[10 µM]
COc1ccc2c(C#CCCO)c(-c3ccc(S(C)(=O)=O)cc3)sc2c1	-	-	.	-	.
C=CC[C@@H](CC(=O)N(CCO)Cc1ccccc1)C(=O)N[C@@H](COC(=O)[C@@H](CC=C)CC(=O)OC(C)(C)C)Cc1c[nH]c2ccccc12	-	?	.	-	.
Cc1ccc(/C=C/c2nc3ccccc3[nH]2)o1	-	?	-	-	11.2µM
CCNC(=S)NNc1nnc(-c2ccccc2)c(-c2ccccc2)n1	-	?	?	-	13µM
C/C(=N/NC(=O)c1ccccn1)c1ccc(O)cc1	-	?	-	-	-
O=C(NCCCSc1ccccc1)c1cc(Cl)ccc1O	?	-	-	-	-
Clc1ccc(-c2c[n+](Cc3ccc(Cl)cc3Cl)c3n2CCCCC3)cc1	-	?	11µM	-	-
N#C/C(=C/c1ccc(N2CCOCC2)o1)c1nc2ccccc2[nH]1	-	?	?	-	-

Screening results from PubChem BioAssay.
